An excerpt weighted towards active compounds, which were near 13% of everything screened.
USP8 inh – blocks human USP8 ubiquitin-rhodamine cleavage; P40818; purified USP8, Ub-rhodamine cleavage fluorescence, 30 min; inhibition, % at 20 µM; 47,000 tested, 4.2% active; AID 1645853
USP30 block – human USP30 deubiquitinase inhibition; inhibition, % at 25 µM; 47,000 tested, 5.3% active; purified USP30, Ub-rhodamine cleavage fluorescence; Q70CQ3
USP28 inh – inhibitors of human USP28 deubiquitinase; Q96RU2; purified USP28, Ub-rhodamine cleavage fluorescence, 30 min; inhibition, % at 25 µM; 47,000 tested, 3% active
USP10 block – human USP10 deubiquitinase inhibition; purified USP10, Ub-rhodamine fluorescence, 60 min; 47,000 tested, 1.1% active; inhibition, % at 20 µM; AID 1645856; Q14694
USP17 block – inhibitors of human USP17 deubiquitinase. 47,000 tested, 6.5% active. A8MUK1. purified USP17, Ub-rhodamine cleavage fluorescence, 3 h. inhibition, % at 50 µM
An asterisk follows results filed as active; i = inactive; . = no result given. No stated cut-off is given here; in the data, active means inhibition above about 30%; inactive means the rest.

SMILES	USP8 inh	USP30 block	USP28 inh	USP10 block	USP17 block
Cc1nc(-c2ccc(C)c(S(=O)(=O)NC(C)C(=O)Nc3ccc(C)c(F)c3)c2)no1 (stereo unspecified)	11	36*	24	19	3
CCOC(=O)CNC(=O)N1CCCCCC1c1cccs1 (stereo unspecified)	0	4	-11	-1	-9
COc1ccc(-c2nnn(CC(=O)N(c3ccc4c(c3)OCCO4)C(C(=O)NC(C)(C)C)c3ccc(F)cc3)n2)cc1 (stereo unspecified)	0	-12	-11	0	-6
Cc1ccc(-n2nnc(C(=O)Nc3ccccc3)c2C)cc1	0	16	6	2	49*
CC1=C(C(=O)NCc2ccccc2)C(c2ccccc2F)n2ncnc2N1 (stereo unspecified)	-14	-22	-15	-1	-12
CCOc1ccc(-c2noc(-c3c(O)c4ccccc4[nH]c3=O)n2)cc1	-3	-15	-5	1	.
Cc1ccc(NC(=O)c2ccc3nn(CC(=O)Nc4ccc(F)cc4F)c(=O)n3c2)cc1	57*	10	-25	3	68*
COc1cccc(-c2ccc3nc(N4CCC(C(N)=O)CC4)sc3n2)c1	14	8	2	-3	49*
COC(=O)c1ccc2c(=O)n(CCCCCC(=O)NCCc3ccc(OC)c(OC)c3)c(=O)[nH]c2c1	46*	46*	29	11	25
Cc1cc(C)n2nc(C(=O)N3CCCCC3c3nc4ccccc4s3)nc2n1 (stereo unspecified)	-32	10	6	-2	9
COc1ccc(CCNC(=O)c2cc3ccccc3s2)cc1OC	-14	-26	86*	0	-18
Cc1ccccc1OCC(=O)NCC(c1ccco1)N1CCOCC1 (stereo unspecified)	-15	-43	-9	-1	-30
CC[C@H](C)[C@@H](NC(=O)c1ccc2nc(-n3cccc3)sc2c1)C(=O)O	1	-23	-19	5	-21
COc1cccc(Nc2cc(C(=O)Nc3ccccc3)ccn2)c1	-1	10	1	0	36*
O=C(Cc1nnc(-c2cnccn2)o1)NCc1cccc(Cl)c1	-7	-5	-2	4	-5
O=C(CSc1ccc2nnc(CCNS(=O)(=O)c3ccccc3)n2n1)NCc1ccc(F)cc1	11	16	12	-2	39*
COc1ccccc1NC(=O)COc1ccccc1-c1nnc(-c2ccccc2)o1	1	13	3	-3	6
O=C(Cn1cnc2sc3c(c2c1=O)CCC3)NCCC1=CCCCC1	78*	-14	6	8	-4
O=C1CCCN1Cc1ncn2c1CN(C(=O)c1ccc(F)cc1)CCC2	26	-16	-18	-2	-25
Cn1cc(CN2CCc3c(nc(-c4cccnc4)[nH]c3=O)C2)c2ccccc21	9	-19	-2	-3	0
Cc1cc(NC(=O)COc2cccc(C(F)(F)F)c2)no1	24	13	8	2	48*
O=C(Nc1cccc(Oc2ccccc2)c1)c1ccc2nc[nH]c2c1	1	-9	34*	1	-1
COc1ccc(Cn2c(C(=O)O)c(CNCCC3=CCCCC3)c3ccccc32)cc1	-2	-6	12	-3	5
O=C(CCCn1c(SCC(=O)Nc2cccc(C(F)(F)F)c2)nc2ccccc2c1=O)NCCc1ccccc1	-13	35*	14	13	24
CCC1CCCCN1S(=O)(=O)c1ccc(C(=O)Nc2ccc(S(N)(=O)=O)cc2)cc1 (stereo unspecified)	9	76*	35*	20	60*
SMILES	USP8 inh	USP30 block	USP28 inh	USP10 block	USP17 block
COc1cccc(CNc2nc3c(S(=O)(=O)c4ccc(F)cc4)nnn3c3ccccc23)c1	9	13	2	1	.
N#Cc1ccccc1Cn1c(=O)n(CCCCC(=O)NCCc2ccccc2)c(=O)c2ccccc21	9	19	24	19	78*
Nc1cc(CCC2CN(S(=O)(=O)c3ccccc3)CCO2)ccn1 (stereo unspecified)	-23	-11	-10	-2	-3
Cc1ccc(C)c(N(CC(=O)Nc2ccc3c(c2)OCCO3)S(=O)(=O)c2ccccc2)c1	-85	30*	20	10	10
COc1ccc(-c2c3c4n(c(-c5ccccc5)cn4c2C(=O)NC2CCCCC2)CCCC3)cc1	-10	-96	-7	-2	-17
CCN1CCN(c2nc(NCc3ccco3)c3ccccc3n2)CC1	-3	-15	-9	-4	-18
N#Cc1cc2c(cc1Br)OCO2	29	-2	15	0	11
O=C(c1ccc(N2CCNC(c3ccccc3)C2)nc1)N1CCC(O)(Cc2ccccc2)CC1 (stereo unspecified)	-2	-8	-3	-1	-14
CC1Cc2ccccc2N1C(=O)CSc1nnc(-c2ccc3c(c2)OCCO3)n1C (stereo unspecified)	-9	13	0	1	-4
O=C(NCc1noc(-c2ccccc2)n1)c1ccccc1F	1	-1	4	4	.
c1cnc(N2CCCC(c3nc(N4CCOCC4)ncc3-c3cccnc3)C2)nc1 (stereo unspecified)	9	-18	0	-3	-1
CC1=CC2N(c3ccccc31)C(C(=O)C(C)(C)C)C(C(=O)c1ccc3c(c1)OCO3)C21C(=O)Nc2ccccc21 (stereo unspecified)	68*	-184	-22	-3	22
Cc1ccc(CNC(=O)CCC(=O)N2CCCn3nc(-c4cccn4C)cc32)cc1	-103	-275	-71	-7	-39
Cc1ccc(C2CC(c3ccccc3)N(C(=O)C(C)C)c3ncnn32)cc1 (stereo unspecified)	5	40*	13	2	13
C[C@@H]1/C=C/CC/C=C/C(=O)[C@H](C)[C@@H]2CC[C@@H](C)[C@@](O)(O2)C(=O)C(=O)N2CCCC[C@H]2C(=O)O[C@H]([C@H](C)C[C@@H]2CC[C@@H](O)[C@H](O)C2)CC1	12	93*	97*	8	82*
O=C(NC[C@H]1OC[C@@H]2CN(Cc3ccco3)CC[C@@H]21)c1cscn1	-34	4	-1	4	-4
N#C/C(=C\c1cn(CCC(N)=O)c2ccccc12)c1nc2ccccc2[nH]1	-15	-130	-23	-2	40*
CCOc1ccccc1NC(=O)C1CC(=O)Nc2nc3ccccc3n21 (stereo unspecified)	39*	26	4	21	24
O=C(NCc1ccccc1)c1cc(S(=O)(=O)N2CCCCC2)ccc1N1CCOCC1	0	0	0	1	0
CCOC(=O)c1cc2c(ccn2C)n1CC(=O)N1CCN(C(=O)c2ccco2)CC1	37*	-486	-113	-6	-78
COc1ccc(CCn2c(-c3ccc(C)cc3)nc3c(c(=O)c4ccccc4n3C)c2=O)cc1	-5	-28	-7	1	-13
O=C(CNC(=O)c1ccc2nc(-n3cccc3)sc2c1)NCc1cccc(Cl)c1	69*	-70	-29	0	-51
O=C(C1CCCC1)N1CCC2(CC1)Nc1cccnc1NC2=NCc1ccccc1	-218	i	-218	-2	-193

Source: PubChem
